According to PubChem BioAssay AID687016 (The Scripps Research Institute Molecular Screening Center, 2013):
The whole screen tested about 370,000 compounds, of which about 2,800 (0.76%) were called active. This is one part of a sample in which actives are shown more often than they occur. Values without a mark were called inactive. Rule as the data show it: active = inhibition above about 21%; inactive = the rest.

Biological target: E3 ubiquitin-protein ligase UHRF1 (Homo sapiens) (UniProt Q96T88)
Sequence (Q96T88 whole entry, looked up, the tested form may be a part): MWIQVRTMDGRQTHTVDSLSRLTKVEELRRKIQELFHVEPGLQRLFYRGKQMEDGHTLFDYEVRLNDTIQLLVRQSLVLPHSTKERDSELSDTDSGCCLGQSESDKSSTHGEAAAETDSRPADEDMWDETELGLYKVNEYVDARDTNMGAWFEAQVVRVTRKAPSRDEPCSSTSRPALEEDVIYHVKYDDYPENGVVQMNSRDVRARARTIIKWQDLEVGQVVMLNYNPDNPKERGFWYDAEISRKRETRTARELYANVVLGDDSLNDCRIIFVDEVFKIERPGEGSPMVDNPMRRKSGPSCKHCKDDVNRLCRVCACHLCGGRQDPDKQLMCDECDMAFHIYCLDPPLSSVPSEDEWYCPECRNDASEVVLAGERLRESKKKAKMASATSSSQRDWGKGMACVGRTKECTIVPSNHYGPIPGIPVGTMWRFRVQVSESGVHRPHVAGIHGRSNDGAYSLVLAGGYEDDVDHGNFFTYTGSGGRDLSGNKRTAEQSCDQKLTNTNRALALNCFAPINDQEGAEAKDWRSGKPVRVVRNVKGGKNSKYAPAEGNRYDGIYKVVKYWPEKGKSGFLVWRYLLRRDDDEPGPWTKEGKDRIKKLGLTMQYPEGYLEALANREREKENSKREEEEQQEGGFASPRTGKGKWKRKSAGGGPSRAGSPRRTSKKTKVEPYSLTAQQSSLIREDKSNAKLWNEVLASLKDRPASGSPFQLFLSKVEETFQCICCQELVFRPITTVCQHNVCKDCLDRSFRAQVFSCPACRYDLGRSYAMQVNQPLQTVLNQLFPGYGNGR
Assay: UHRF1 methylated DNA binding inhibitors, primary screen, counter-screen for MBD2 inhibitor project, biochemical, TR-FRET, human UHRF1, single concentration (AID 687016);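 also: UHRF1 SRA domain binding a hemimethylated CpG hairpin DNA probe; 0% = median of test compound wells and 100% = reference inhibitor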
Conditions: UHRF1 binding to methylated oligo, at 4.4 µM, active compounds read high

Structure (SMILES) | inhibition
CCCSc1ccc([C@H]2N[C@@](Cc3ccccc3)(C(=O)OC)[C@H]3C(=O)N(C)C(=O)[C@@H]23)cc1 | 2.8%
CC(=O)Nc1ccc(OC[C@@H](O)CN2CCC(C(O)(c3ccccc3)c3ccccc3)CC2)cc1 | 1.32%
C[C@@H]1CN([C@H](C)CO)S(=O)(=O)c2ccc(C#C[C@@H](C)O)cc2O[C@@H]1CN(C)Cc1ccc(-c2ccccc2)cc1 | 0.52%
CC(CN1CCCCC1)c1ccccc1 (stereo not given) | -1.54%
Cc1ccc(-n2c(SCC(=O)Nc3ccc(S(=O)(=O)Nc4nccs4)cc3)nnc2-c2ccncc2)cc1 | -0.73%
Cc1ccccc1NC(=O)Cn1c(=O)n(CC2CCCO2)c(=O)c2ccccc21 (stereo not given) | -0.24%
COC(=O)[C@H](C(C)C)N(CCCc1cn(Cc2ccccc2)nn1)S(=O)(=O)c1ccc(F)cc1Br | 7.41%
O=S1(=O)c2ccc(Br)cc2OC[C@@H](Cc2ccccc2)N1Cc1cn(Cc2ccco2)nn1 | -5.15%
COc1ccc(N2CCN(C(=O)c3cccs3)CC2)cc1 | -7.02%
COc1ccc(N2CCN(C(=O)CNC(=O)c3ccc(C(C)(C)C)cc3)CC2)cc1 | -2.46%
CC(CN1CCOCC1)c1ccccc1 (stereo not given) | 55.2% (active)
CN(C(N)=NC(=O)/C=C/c1ccccc1)C(C#Cc1ccccc1)Cc1ccccc1 (stereo not given) | -1.59%
Clc1ccc(-n2c(SC/C=C/c3ccccc3)nnc2-c2ccco2)cc1 | 0.89%
Cc1cc(C)cc(OCC(=O)Nc2cc(NC(=O)COc3cc(C)cc(C)c3)cc(C(=O)O)c2)c1 | -0.86%
COC(=O)[C@@]12CCCCC=C1N(CCc1ccc(Cl)cc1)C(=O)[C@H]2CC(=O)NCc1ccc(OC)c(OC)c1 | 0.86%
C=CCN1C(=O)[C@@H](CC(=O)N2CCN(C(=O)OCC)CC2)[C@]2(C(=O)OCC)CCCCC/C=C/12 | 0.51%
CCOC(=O)[C@@]12CCC3=C1N(CCC3)C(=O)[C@H](CC(=O)N1CCN(C(=O)c3ccco3)CC1)C2 | -1.01%
Cc1ccc(C(=O)C2CCN(CC(=O)NCCC(C)C)CC2)cc1 | 9.98%
COc1ccc2c(c1)CN1CN(CCc3ccccc3)S(=O)(=O)CC21 (stereo not given) | -5.7%
COC(=O)c1ccc2nc(-c3ccc(Cl)cc3)c(Cc3cccc(F)c3)n2c1 | 10.2%
O=C(/C=C/[C@H]1O[C@@H](n2cnc3c(NC(=O)c4ccccc4)ncnc32)[C@H](O)[C@@H]1O)NCc1ccccc1 | 23% (active)
COc1ccc(-n2c(SCC(=O)Nc3ccc4c(c3)OCCO4)nnc2-c2ccc(Cl)cc2)cc1 | 2.21%
CC(=O)Oc1ccc2c(=O)oc(-c3ccc([N+](=O)[O-])cc3)nc2c1 | 20.8% (active)
COC(=O)c1sc(N)c(C(=O)OC)c1COC(=O)CNS(=O)(=O)c1ccc(C)cc1 | -0.33%
O=C1CCC2(CCC(c3ccc(Cl)cc3)CC2)N1CCO (stereo not given) | -1.17%
Cc1cc([N+](=O)[O-])nn1Cc1ccc(F)cc1 | 20.9% (active)
O=C(CSc1nc2ccccc2n1Cc1ccccc1Cl)N/N=C\c1c[nH]c2ccccc12 | -1.5%
Cc1cc2c(c(=O)n1C)C(C(C)C)C(C#N)=C(N)O2 (stereo not given) | 0.11%

Structure (SMILES) | inhibition
CCOC(=O)[C@]12CCCC=C1N(Cc1ccc(OC)cc1)C(=O)[C@@H]2CC(=O)N1CCOCC1 | -0.91%
C=CCN1C(=O)[C@@H](CC(=O)NCCCOCCCC)[C@]2(C(=O)OCC)CCCCC/C=C/12 | -0.5%
COC(=O)c1cccc(Cn2ccc3ccc(-c4ccc5ccn(C(=O)C6CCCCC6)c5c4)cc32)c1 | -1.71%
O=C(OCC#CCSc1nnc(-c2ccco2)o1)c1ccc(F)cc1 | -3.52%
N#Cc1ccc(OC[C@@H](O)CN2CCC(C(O)(c3ccccc3)c3ccccc3)CC2)c(F)c1 | -0.23%
CCOc1ccc(C(C)=O)cc1COC(=O)CN1C(=O)NC2(CCCC2)C1=O | 2.29%
CCN(CC(=O)Nc1ccc(NC(C)=O)cc1)C(=O)C1CC(=O)N(Cc2ccc(C)cc2)C1 (stereo not given) | 21.3% (active)
COC(=O)c1ccc2nc(-c3ccc(C)cc3)c(Cc3ccc(OC)cc3C)n2c1 | 21.6% (active)
C[C@@H]1CN([C@@H](C)CO)S(=O)(=O)c2ccc(C#Cc3cccc(F)c3)cc2O[C@H]1CN(C)S(=O)(=O)c1cn(C)cn1 | 21.5% (active)
COc1ccc(-n2c(SCC(=O)Nc3ccccc3-c3ccccc3)nnc2-c2cccnc2)cc1 | 1.25%
COc1ccc(-n2c(COc3ccccc3)nnc2SCC(=O)Nc2ccc3c(c2)OCO3)cc1 | 0.77%
COc1ccc(C#CCNCc2ccc(OC)cc2OC)cc1 | -1.17%
CC(c1c[nH]c2ccccc12)c1c(-c2ccccc2)n(C)c2ccccc12 (stereo not given) | 1.29%
O=C(Nc1ccccc1)C1CCN(C(=O)c2ccc(Br)cc2)CC1 | -0.01%
CCCC[C@H]1C2CC(OC(=O)NCc3ccccc3)C(C2)[C@H]2CCCCN21 (stereo not given in full) | 2.4%
COc1ccc(Cc2n[nH]c(=S)n2NC(=O)Nc2ccc(C)cc2)cc1 | -1.17%
Cc1cccc(N2CCN(Cc3c(C)n(C)n(-c4ccccc4)c3=O)CC2)c1C | -0.95%
Cc1ccsc1-c1cc(C(=O)O)c2c(ccc3ccccc32)n1 | -2.73%
CC(C)CC1C(=O)N(Cc2cn(CC3CCCCC3)nn2)CCS(=O)(=O)N1Cc1ccc(-c2ccc(Cl)cc2)cc1 (stereo not given) | -1.68%
COC(=O)[C@]12C[C@H](CC(=O)N3CCN(C(=O)C4CC4)CC3)C(=O)N(CCC3=CCCCC3)C1=C[C@H](C(C)C)O[C@@H]2C1CC1 | -0.03%
O=C1CC[C@@]23CCCN2C(=O)CCC[C@H]3[C@H]1Cc1ccccc1 | 0.21%
COc1ccc(CN2C(=O)N3Cc4cc(OC)ccc4C3CS2(=O)=O)cc1 (stereo not given) | -0.8%
Oc1c(CN2CCOCC2)ccc(CN2CCOCC2)c1O | 25.4% (active)
COc1cc(C(=O)OC2CCOC2=O)c([N+](=O)[O-])cc1OC (stereo not given) | 22.8% (active)
Cc1ccc(-n2c(COc3ccccc3)nnc2SCC(=O)Nc2ccc3c(c2)OCCO3)cc1 | 1.6%
COc1ccc(CCN2C(=O)N(c3ccc(OC)cc3)C(=O)C2CC(=O)Nc2ccc(OC)cc2)cc1 (stereo not given) | 37.7% (active)
COC(=O)c1ccccc1-n1cc(COC(=O)NCCc2ccccc2)nn1 | 0.82%
